EWS-Fli block = EWS/Fli-driven NR0B1 reporter inhibitors, primary screen, A673 cells, NR0B1 luciferase, luminescence, MLPCN library | viability-normalised | inhibition, % at 12.6 µM | 350,000 compounds, 0.67% hits;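 active = mean inhibition of at least 50% after viability correction, with every replicate also passing that limit; inconclusive = mean reaches 50% but only one of two replicates passes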;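 note: firefly luciferase signal divided by Alamar Blue viability fluorescence both relative to DMSO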
LGR2 antag = inhibitors of bursicon-induced LGR2 CRE-luciferase signal, primary screen, cell-based, HEK293, CRE-luciferase reporter, bursicon stimulation; bursicon-stimulated, 4 h; inhibition, % at 9.99 µM; 380,000 compounds, 0.35% hits; AID 720647, 2013;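 active = drop in luminescence signal, shown as inhibition above about 50% in the replicate tests, limit read from the data, passing the limit was not always enough; inconclusive = probably only some replicates passing the limit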;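 note: agonist challenge used bursicon conditioned medium at about half maximal strength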
LMP1 NFkB inh = EBV LMP1-driven NF-kappaB luciferase reporter inhibitors, primary screen, cell-based, luminescence, single point. inhibition, % at 12.5 µM. AID 504558, 2011. 350,000 compounds, 0.69% hits. LMP1-induced NF-kappaB luciferase reporter cells; in the data active = inhibition above about 41%; inconclusive = no clear call, values can overlap the other calls;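 note: 0% = neutral control wells and 100% = reference inhibitor control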
TWEAK Fn14 block = inhibitors of TWEAK-Fn14 signaling, primary screen, luciferase reporter cells, uHTS | TWEAK-stimulated Fn14 reporter cells, luciferase luminescence, 8 h | inhibition, % at 10 µM | 360,000 compounds, 2% hits; in the data active = inhibition above about 50%
TROY signal inh = inhibitors of TROY-driven NF-kB signaling, primary screen, Q293 LMP1-TROYcd cells, NF-kB luciferase, uHTS; Q293 LMP1-TROYcd NF-kB luciferase reporter, 4 h; inhibition, % at 10 µM; 360,000 compounds, 0.98% hits; AID 1347056, 2019;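 active = compounds whose plate-normalised and pattern-corrected inhibition of the luciferase reporter signal at the single screening dose is 50% or more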
* marks the source's active call; other numbers are inactive results; ? = inconclusive; / = no result shown. Hits are enriched below; roughly 2.5% of the tested compounds scored in any of these assays.

SMILES	EWS-Fli block	LGR2 antag	LMP1 NFkB inh	TWEAK Fn14 block	TROY signal inh
COc1ccc(CNC(=O)C(c2ccco2)N(Cc2ccccc2)C(=O)Cc2cccs2)cc1 (configuration not stated)	/	/	3	47	10
COc1cccc(CN(C)C(=O)CNC(=O)c2ccc(-c3ccccc3)cc2)c1OC	12	5	23	51*	36
O=[N+]([O-])c1ccc(NC(=S)NCc2ccncc2)cc1	-1	12	12	-5	4
CCOc1ccc(C(=O)Nc2cc(C)ccn2)cc1	?	65*	53*	77*	44
COC(=O)Nc1ccc(S(=O)(=O)N2CCCc3ccccc32)cc1	/	/	16	53*	28
COc1ccc([C@H]2CN(Cc3ccccc3)C(=O)[C@@H]2CC(=O)Nc2ccccc2)cc1	-10	-18	5	-29	-34
O=C(Nc1ccc2c(c1)OCCO2)NC1(C(F)(F)F)Oc2ccccc2O1	42	?	5	89*	28
CCOc1ccc(C(=O)N2CCCC2)cc1	/	-1	-10	12	-11
O=C(Nc1ccc2ccccc2n1)c1ccccc1Cl	2	-45	0	-16	21
C[C@H](CO)N1C[C@H](C)[C@H](CN(C)C)Oc2cc(-c3cccc(F)c3)ccc2S1(=O)=O	0	8	/	/	/
CCn1c(C)cc(C(=O)COC(=O)c2cccnc2SC)c1C	-53	-64	-25	0	-12
O=C(CNC(=O)c1cccs1)c1ccc(Br)cc1	-4	-15	-22	55*	-7
Cc1ccccc1S(=O)(=O)N1C[C@H](O)COC[C@H]2O[C@H](CC(=O)O)CC[C@@H]21	7	-4	/	/	/
COCC(=O)Nc1ccc2c(c1)C(=O)N(C)[C@@H]1CC[C@@H](CC(=O)NC3CCCC3)O[C@@H]1CO2	-6	2	/	/	/
C[C@H]1CN([C@@H](C)CO)C(=O)c2cccc(NC(=O)Nc3ccc(F)cc3)c2O[C@H]1CN(C)C(=O)NC1CCCCC1	-1	-23	/	/	/
COC(=O)C[C@H]1CC[C@H]2[C@H](COc3ccc(NC(=O)Nc4ccc(C#N)cc4)cc3C(=O)N2C)O1	42	-2	/	/	/
O=C(Nc1cccc2ccccc12)NC1Cc2ccccc2C1	-4	-22	-5	89*	57*
C[C@@H]1O[C@@H]1P(=O)(O)O	-7	/	75*	-3	-3
Cc1cccc(-c2nc3cc(NC(=O)C4CCCO4)ccc3o2)c1 (configuration not stated)	/	59*	-4	68*	47
O=C(c1cccs1)c1ccccc1Cc1cccs1	-8	-20	0	92*	-24
N=c1ccn2c(n1)O[C@H]1[C@@H](CO)[C@H](O)O[C@H]12	48	-5	28	3	0
COc1ccccc1C/C(N)=N/OC(=O)c1cccc([N+](=O)[O-])c1C	-10	-9	1	90*	-14
COc1ccc(CCn2c(C3CCCCC3)nc3c(c(=O)c4ccccc4n3C)c2=O)cc1	56*	27	/	0	65*
Cc1ccc(S(=O)(=O)Nc2ccc3c(c2)CC(=O)N([C@@H](C)CO)C[C@H](C)[C@@H](CN(C)S(=O)(=O)c2ccc(F)cc2)O3)cc1	1	-10	/	/	/
C[C@@H]1CN([C@@H](C)CO)C(=O)c2cc(C#CCN(C)C)cnc2O[C@@H]1CN(C)Cc1ccc(C(=O)O)cc1	-5	0	/	/	/
SMILES	EWS-Fli block	LGR2 antag	LMP1 NFkB inh	TWEAK Fn14 block	TROY signal inh
COC(=O)C1=C(C)N(c2cc(C)cc(C)c2)/C(=C/c2ccco2)C1=O	8	-10	1	31	28
CC(=O)N1N=C(c2ccco2)CC1c1cccs1 (configuration not stated)	/	/	-12	11	-6
O=C(N/N=C/c1c(O)ccc2ccccc12)c1cccnc1	24	0	51*	-5	1
O=C(NCCN1C(=O)S/C(=C\c2ccc(Cl)c(Cl)c2)C1=O)C1COc2ccccc2O1 (configuration not stated)	8	6	-5	29	23
CC(C)CC#Cc1ccc2c(c1)O[C@@H](CN(C)S(=O)(=O)c1cccc(F)c1)[C@H](C)CN([C@H](C)CO)S2(=O)=O	28	9	/	/	/
CC1CCCC(NC(=O)COC(=O)c2c[nH]c(=O)[nH]c2=O)C1C (configuration not stated)	/	/	2	55*	/
CCN1/C(=C/c2ccc3ccccc3[n+]2CC)C=Cc2ccccc21	/	/	53*	56*	52*
Cc1cc(C(=O)COC(=O)c2ccc3c(c2)OCO3)c(C)n1CC1CCCO1 (configuration not stated)	-15	-50	-7	58*	77*
CC(C)N(c1ccccc1)c1ccc(NC(=O)CCl)cc1	14	33	-33	62*	1
O=c1[nH]c(-c2ccccc2)cnc1-c1ccccc1	-94	-23	/	73*	-21
COc1cc(-c2cc(NC=O)c3ncc(-c4ccc(F)cc4)n3c2)cc(OC)c1OC	15	29	/	11	8
C[C@@H](NC(=O)C[C@H]1CC[C@@H](NC(=O)c2cccnc2)[C@@H](CO)O1)c1ccccc1	-4	10	/	/	/
Cc1ccc(NC(=O)NCC2CC2(Cl)Cl)cc1 (configuration not stated)	-136	-68	-21	-23	-68
COc1ccc2c3c(n(C)c2c1)[C@@H](CO)N(S(C)(=O)=O)CC31CCN(C(=O)c2ccccn2)CC1	-5	-2	/	/	/
NC(=O)c1cccc(-c2noc(-c3ccccc3F)n2)c1	87*	-19	11	36	-11
COc1ccc(Nc2cc(C)c3cc([N+](=O)[O-])ccc3n2)cc1	-37	1	-7	51*	-13
COc1cc(/C=C/C(=O)c2ccc([N+](=O)[O-])o2)ccc1O	55*	24	-21	97*	52*
COc1cccc2c1C1COC3C4CC(C(=O)O)C(C(C2)N13)N4C (configuration not stated)	72*	1	1	61*	30

Assay outcomes (PubChem)
